# From PubChem BioAssay (Tox21)
# Values joined by “and” are separate entries in the source; they are usually repeats but may differ in a detail not shown here. Equal entries are not always repeated. Records with an inconclusive call do not appear. A call without a number means that no potency is given here. Active and inactive are the calls of the source. Calls come from the whole dose curve; as a rule, active = well fitted cell-killing curve with a large enough effect in the repeat runs; inconclusive = weak or mixed curves, or effect the other way; inactive = flat fitted curve, though single readings scatter.
# Experiment: qHTS assay to identify small molecule agonists of the androgen receptor (AR) signaling pathway in the presence of an antagonist - cell viability counter screen (AID 1259379); note: nearly all actives have a fitted effect of over 25% in size
# Conditions: MDA-kb2 viability, CellTiter-Fluor, 16 h; series mostly up to 92.4 µM
# Outline: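 MDA-kb2 cells (MMTV-luciferase, AR/GR), 3,000/well, 5 h attachment, then 3.0 µM nilutamide (final) and compounds at 15 concentrations. Viability by CellTiter-Fluor fluorescence after 16 h at 37 °C, 0% CO2, in the reporter wells.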
# Potency is the fitted concentration of half-maximal effect.
row,Structure (SMILES),Potency
1,CC1=CC[C@H](C(C)C)C=C1,inactive
2,Cc1oc2c(NC(=O)c3c(Cl)cccc3Cl)cccc2c1C(C)(C)O,21.7 µM (active)
3,CCOC(=O)NCCOc1ccc(Oc2ccccc2)cc1,61.1 µM (active)
4,C[C@H]1C[C@H]2[C@@H]3CCC4=CC(=O)C=C[C@]4(C)[C@@]3(Cl)[C@@H](O)C[C@]2(C)[C@@]1(O)C(=O)CO,inactive
5,C=CC(=O)OCCOCCOC(=O)C=C,61.4 µM (active)
6,CN(C)C(=O)NC1(c2ccccc2)CCN(CC[C@@]2(c3ccc(F)c(F)c3)CN(C(=O)c3ccccc3)CCO2)CC1,inactive
7,CC(=O)[O][Al][O]C(C)=O,inactive
8,COc1ccc(S(=O)(=O)N2C(=O)[C@@](c3ccccc3OC)(N3C[C@H](O)C[C@H]3C(=O)N(C)C)c3cc(Cl)ccc32)c(OC)c1,54.5 µM (active)
9,O=C(Nc1ccc(S(=O)(=O)N2CCOCC2)cc1)c1cc(Cl)ccc1NS(=O)(=O)c1ccc(Cl)s1,inactive
10,CCCCC/C=C\C/C=C\CCCCCCCC(=O)NC(C)c1ccccc1 (stereo not given),inactive
11,O=C(O)c1nc(Cl)c(Cl)c(Cl)c1Cl,inactive
12,CCN(CC)CCOC(=O)C(Cc1cccc2ccccc12)CC1CCCO1 (stereo not given),inactive
13,CCOc1ccc(N=Nc2ccc(/C=C/c3ccc(N=Nc4ccc(OCC)cc4)cc3S(=O)(=O)O)c(S(=O)(=O)O)c2)cc1,21.4 µM (active)
14,COC(=O)c1ccc(I)cc1S(=O)(=O)NC(=O)Nc1nc(C)nc(OC)n1,inactive
15,CN(C)CCN(Cc1ccc(Cl)cc1)c1ccccn1,inactive
16,C=CC(=O)OCCOCCOCCOCCOC(=O)C=C,61.4 µM (active) and 54 µM (active)
17,CC(=O)[O][Al],inactive
18,O=C(NCCO[N+](=O)[O-])c1cccnc1,inactive
19,Nc1ccc(S(=O)(=O)Nc2ccccc2)cc1,inactive
20,CCCCCCc1ccc(-c2ccc(C#N)cc2)cc1,inactive
21,O=C(c1ccc(F)cc1)C1CCN(CCn2c(=S)[nH]c3ccccc3c2=O)CC1,inactive
22,CCC(C)O (stereo not given),inactive
23,Cc1ccc(C(C)OC(=O)C2(C)CCC(C(=O)O)C2(C)C)cc1 (stereo not given),inactive
24,CCOC(=O)C(F)(F)F,inactive

# Experiment: qHTS assay to identify small molecule agonists of the estrogen receptor beta (ER-beta) signaling pathway - cell viability counter screen (AID 1259380); note: nearly all actives have a fitted effect of over 30% in size
# Conditions: ER-beta-bla HEK293T viability, CellTiter-Glo luminescence, 16 h; series mostly up to 92.4 µM
# Outline: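 ER-beta-UAS-bla HEK293T cells in medium with 2% charcoal-stripped FBS, pre-incubated 6 hr, then treated 16 hr at 37C. Cytotoxicity read in the same wells by CellTiter-Glo luminescence after 30 min at room temperature.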
row,Structure (SMILES),Potency
1,Cc1oc2c(NC(=O)c3c(Cl)cccc3Cl)cccc2c1C(C)(C)O,30.6 µM (active)
2,CN(C)CCCN1c2ccccc2Sc2ccccc21,21.1 µM (active)
3,CNCCCN1c2ccccc2CCc2ccccc21,23.7 µM (active)
4,C=CC(=O)OCCOCCOC(=O)C=C,24.4 µM (active)
5,CN(C)C(=O)NC1(c2ccccc2)CCN(CC[C@@]2(c3ccc(F)c(F)c3)CN(C(=O)c3ccccc3)CCO2)CC1,71.4 µM (active)
6,CCc1cc(C2=C(C(=O)O)N(c3ccccc3C(F)(F)F)S(=O)(=O)c3ccccc32)cc2c1OCO2,15.2 µM (active)
7,CCOc1ccc(N=Nc2ccc(/C=C/c3ccc(N=Nc4ccc(OCC)cc4)cc3S(=O)(=O)O)c(S(=O)(=O)O)c2)cc1,inactive
8,COC(=O)c1ccc(I)cc1S(=O)(=O)NC(=O)Nc1nc(C)nc(OC)n1,inactive
9,CN(C)CCN(Cc1ccc(Cl)cc1)c1ccccn1,33.5 µM (active)
10,O=C(O)C1(C(=O)Nc2ccc(Cl)cc2Cl)CC1,15.4 µM (active)
11,CC(=O)[O][Al],inactive
12,CCCCCCOC(=O)NC(=N)c1ccc(NCc2nc3cc(C(=O)N(CCC(=O)OCC)c4ccccn4)ccc3n2C)cc1,11.9 µM (active)
13,CCN(CC)CCNc1ccc(CNC=O)c2sc3ccc(OC)cc3c(=O)c12,8.63 µM (active)
14,C#Cc1cccc(Nc2ncnc3cc(OCCOC)c(OCCOC)cc23)c1,2.66 µM (active)
15,C=C1C(=C/C=C2\CCC[C@]3(C)[C@@H]([C@H](C)/C=C/[C@@H](O)C4CC4)CC[C@@H]23)C[C@@H](O)C[C@@H]1O,26.6 µM (active)
16,CC(C)C[C@H]1C(=O)N2CCC[C@H]2[C@]2(O)O[C@](NC(=O)[C@@H]3C=C4c5cccc6[nH]c(Br)c(c56)C[C@H]4N(C)C3)(C(C)C)C(=O)N12,inactive
17,O=C(NCCO[N+](=O)[O-])c1cccnc1,inactive
18,Nc1ccc(S(=O)(=O)Nc2ccccc2)cc1,inactive
19,CCOc1ccc(N)c([N+](=O)[O-])c1,inactive
20,CC[N+]1(CC)CCC(=C(c2ccccc2)c2ccccc2)C1C (stereo not given),inactive
21,Cc1cccc(C)c1OCC(=O)N[C@@H](Cc1ccccc1)[C@@H](O)C[C@H](Cc1ccccc1)NC(=O)[C@H](C(C)C)N1CCCNC1=O,23.7 µM (active)
